Measured values reported in PubChem BioAssay (NCI).
About 83,000 compounds went through this panel and 20% of them were active in at least one assay; those are over-represented in the sample as a whole.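 How to read the values: 0–100, growth inhibition (40 = 60% inhibited); 0, no net growth; -100 to 0, cell death (-40 = 40% of starting cells died; -100 = all dead).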 A number with no mark means an inactive call. The source made the active and inactive calls. Rule for the calls: active = growth percent below 10; inactive = the rest.

Tests used:
Assay in all cases: NCI-60 one-dose screen, 48 h (100 = growth as untreated, 0 = no growth, -100 = all killed)
Conditions in all cases: 10 µM unless noted
SR leukemia = tested on: SR leukemia
OVCAR-8 ovarian = tested on: OVCAR-8 ovarian
OVCAR-5 ovarian = tested on: OVCAR-5 ovarian
OVCAR-4 ovarian = tested on: OVCAR-4 ovarian
SK-OV-3 ovarian = tested on: SK-OV-3 ovarian
IGROV1 ovarian = tested on: IGROV1 ovarian
OVCAR-3 ovarian = tested on: OVCAR-3 ovarian
HS 578T breast = tested on: HS 578T breast
NCI/ADR-RES ovarian = tested on: NCI/ADR-RES ovarian
BT-549 breast = tested on: BT-549 breast
MDA-MB-435 melanoma = tested on: MDA-MB-435 melanoma
SW-620 colon = tested on: SW-620 colon
MCF7 breast = tested on: MCF7 breast
HCT-116 colon = tested on: HCT-116 colon
HCC-2998 colon = tested on: HCC-2998 colon
KM12 colon = tested on: KM12 colon
T-47D breast = tested on: T-47D breast

| SMILES | growth (SR leukemia) | growth (OVCAR-8 ovarian) | growth (OVCAR-5 ovarian) | growth (OVCAR-4 ovarian) | growth (SK-OV-3 ovarian) [%] | growth (IGROV1 ovarian) | growth (OVCAR-3 ovarian) | growth (HS 578T breast) | growth (NCI/ADR-RES ovarian) | growth (BT-549 breast) | growth (MDA-MB-435 melanoma) | growth (SW-620 colon) | growth (MCF7 breast) | growth (HCT-116 colon) | growth (HCC-2998 colon) | growth (KM12 colon) | growth (T-47D breast) |
| --- | --- | --- | --- | --- | --- | --- | --- | --- | --- | --- | --- | --- | --- | --- | --- | --- | --- |
| COc1cccc(/C=C2\COc3ccc(O)cc3C2=O)c1OC | 5.49% (active) | 69% | 89.7% | 92.5% | 92.9 | 67.5% | 41.2% | 73% | 63.2% | 57.8% | 19.7% | 30.5% | 12.2% | 34.3% | 94.1% | 7.8% (active) | – |
| C=C1C(=O)O[C@H]2[C@H]1CC/C(COC(=O)/C=C\C(=O)NCc1ccc(Cn3c(=O)sn(-c4ccc(Cl)cc4)c3=O)cc1)=C\CC[C@@]1(C)O[C@@H]21 | -46.3% (active) | -12% (active) | -86.2% (active) | -78.4% (active) | 52.4 | -99.5% (active) | -97.6% (active) | -18.2% (active) | -6.62% (active) | -40.9% (active) | -80.3% (active) | -65.7% (active) | -52% (active) | – | -76.8% (active) | -72.7% (active) | -44.1% (active) |
| O=C(NCCOCCOCCOCCNC(=O)c1cc2c(o1)C(=O)c1ccccc1C2=O)NC12CC3CC(CC(C3)C1)C2 | 14.8% | 1.25% (active) | -69.9% (active) | -72.8% (active) | – | 6.23% (active) | -32% (active) | -30.3% (active) | 8.9% (active) | -84.9% (active) | -95.9% (active) | -8.88% (active) | -63.3% (active) | 3.1% (active) | -67.6% (active) | -1.07% (active) | – |
| O=C1Nc2ccccc2/C1=N/N=C/c1ccc(OC2OC(CO)C(O)C(O)C2O)cc1 (stereo unspecified) | 116% | 102% | 98.2% | 115% | – | 116% | 113% | 98.9% | 106% | – | 106% | 101% | 103% | 107% | 115% | 110% | 105% |
| O=C(CC12CC3CC(CC(C3)C1)C2)NCCOCCOCCNC(=O)c1cc2c(o1)C(=O)c1ccccc1C2=O | 9.52% (active) | -2.31% (active) | -96.9% (active) | -99.1% (active) | – | -43.9% (active) | -40.8% (active) | -24.6% (active) | -24.6% (active) | -93.7% (active) | -97.7% (active) | -28.4% (active) | -68.4% (active) | -8.18% (active) | -86.9% (active) | -23.9% (active) | -11.8% (active) |
| N=C(N)c1ccc(-c2ccc(-c3ccc(Cl)c(Cl)c3)o2)cc1 | -14.5% (active) | 1.38% (active) | 39.9% | -13.1% (active) | – | -64.6% (active) | -42.2% (active) | 70.9% | 35.1% | 90% | -42.1% (active) | -73.6% (active) | -68.9% (active) | -83% (active) | -75.7% (active) | -84.2% (active) | 64.3% |
| O=C1Nc2ccccc2/C1=N/N=C/c1c[nH]c2ccccc12 | 67% | 70.4% | 81.6% | 59.9% | – | 35.7% | 69.5% | 15% | 91% | 92.7% | 73.8% | 71.5% | 72.5% | 72.4% | 101% | – | 61% |
| Cc1[nH]c(-c2nc3ccccc3[nH]2)c(C)c1C(=O)NNc1ccc(Cl)cc1 | 88.6% | 90.2% | 101% | 88.2% | – | 88% | 98.4% | 92.7% | 96.3% | 105% | 97.8% | 99.6% | 87.6% | 94% | 108% | 95.5% | 85.1% |
| N=C(N)c1ccc(-c2ccc(-c3ccc(Cl)cn3)s2)cc1 | 6.63% (active) | 38% | 52.2% | 40% | – | 14.4% | 4.7% (active) | 63.2% | 62.4% | – | -52.6% (active) | -28.3% (active) | -44.4% (active) | -67.6% (active) | -61.5% (active) | 1.88% (active) | 55.4% |
| O=C1Nc2ccc(Cl)cc2/C1=N/N=C/c1c[nH]c2ccccc12 | 75.2% | 76% | 89.8% | 67.8% | – | 42.7% | 76.5% | 22% | 98.1% | 93.5% | 87% | 79.2% | 71.1% | 75.6% | 101% | 68.1% | 73.4% |
